Assay results taken from PubChem BioAssay (EPA / NIEHS).
Active and inactive are the calls of the source. Rule for the calls: active = hit-call score of the fitted dose curve at least 0.9, where 1 is the maximum; inactive = score below 0.9.

read-out: Transforming growth factor beta 1 (TGFb1), TGFB1 (gene 7040); assay: BSK_KF3CT_TGFb1: BioMAP Diversity Plus: KF3CT Assay for Transforming growth factor beta 1 (TGFb1) Biomarker Activity (AID 2283072); settings: primary human keratinocytes with fibroblasts; actives raise or lower the signal
Description: BSK_KF3CT is a cell-based, multiplexed-readout assay that uses keratinocytes and foreskin fibroblasts, a human skin primary cell co-culture, with measurements taken at 24 hours after chemical dosing in a 96-well plate.BSK_KF3CT_TGFb1 is an assay component measured in the BSK_KF3CT assay. It measures TGF-b1 antibody related to regulation of gene expression using ELISA technology.Data from the assay component BSK_KF3CT_TGFb1 was analyzed into 1 assay endpoint. This assay endpoint, BSK_KF3CT_TGFb1, was analyzed with bidirectional fitting relative to DMSO as the negative control and baseline of activity. Using a type of binding reporter, gain or loss-of-signal activity can be used to understand changes in the signaling as they relate to the gene TGFB1. Furthermore, this assay endpoint can be referred to as a primary readout, because this assay has produced multiple assay endpoints where this one serves a signaling function. To generalize the intended target to other relatable targets, this assay endpoint is annotated to the growth factor intended target family, where the subfamily is transforming growth factor beta.
The levels of cell surface (or secreted, indicated by the prefix "s") biomarker endpoints were measured by ELISA. Overt cytotoxicity to cells in confluent adherent cultures (all systems other than the BT system) was assessed by measuring total protein levels using sulforhodamine B (SRB) staining in parallel cultures at the time of biomarker measurements, indicated as SRB endpoints. For proliferation assays for adherent cell types, individual cell types are cultured at sub-confluence and relative cell numbers quantified by SRB staining at time points optimized for each system (48 h: 3C and CASM3C systems; 72 h: BT and HDF3CGF systems; 96 h: SAg system). SRB was performed by staining cells with 0.1% SRB after fixation with 10% TCA and reading wells at 560 nm.Viability and proliferation of PBMC (T cells) was quantified by Alamar Blue reduction for the SAg and BT systems. For PBMC viability (referred to as PBMC Cytotoxicity within the assay endpoint names), cells were plated (75,000/well in a 96-well plate) and then chemical samples added for 1 h before addition of activators, SEB and TSST-1 (20 ng/mL final concentration each). Cells were incubated for 90 h. Then, Alamar Blue (20 uL/well) (Invitrogen, Cat DAL1100) was added for 6 h, and the plates were read with a fluorescence microplate reader at 546/580 nm (excitation/emission). For PBMC proliferation, cells were plated and activated as above but incubated for only 16 h prior to addition of Alamar Blue. Plates were read after 6 h.

SMILES	outcome	AC50
CCc1c(C)cc(N)c(CC)c1N	inactive	–
CC(=O)Nc1ccccc1O	inactive	–
CN(CCOc1ccc(CC2SC(=O)NC2=O)cc1)c1ccccn1 (centres undefined)	–	0.016 µM (active)
c1ccc2sc(SN(C3CCCCC3)C3CCCCC3)nc2c1	inactive	–
CCCCC(CC)COC(=O)/C=C\C(=O)OCC(CC)CCCC (centres undefined)	inactive	–
CC(C)Oc1ccccc1O	inactive	–
O=C(O)c1cn(C2CC2)c2cc(N3CCNCC3)c(F)cc2c1=O	inactive	–
CC(C)(COC(=O)c1ccccc1)COC(=O)c1ccccc1	inactive	–
CC(=O)/C=C/C1=C(C)CCCC1(C)C	inactive	–
CCn1c2ccccc2c2cc(N)ccc21	inactive	–
CC1COc2ccccc2N1C(=O)C(Cl)Cl (centres undefined)	inactive	–
Cc1ccc(Nc2ccc(O)c3c2C(=O)c2ccccc2C3=O)cc1	inactive	–
Cc1ccc(O)c(C(C)(C)C)c1	–	20 µM (active)
CC1CCC(C(C)CS)CC1S (centres undefined)	–	7.37 µM (active)
BrC1CCC(Br)C(Br)CCC(Br)C(Br)CCC1Br (centres undefined)	inactive	–
O=C=NC1CCC(CC2CCC(N=C=O)CC2)CC1 (centres undefined)	inactive	–
COC(=O)c1ccc(C)cc1	inactive	–
CCCCCCCCCC=O	inactive	–
CC(C)c1ccc(C(C)C)cc1	inactive	–
O=[N+]([O-])c1cc(C(F)(F)F)ccc1Cl	inactive	–

SMILES	outcome	AC50
CNC[C@H](O)c1cccc(O)c1	inactive	–
C#C[C@]1(O)CC[C@H]2[C@@H]3CCC4=Cc5oncc5C[C@]4(C)[C@H]3CC[C@@]21C	inactive	–
CCCCCCCCCCCCCCCCCC(=O)OCC(CC)CCCC (centres undefined)	inactive	–
Nc1cc([N+](=O)[O-])ccc1Cl	inactive	–
O=C(O)C[C@H](O)C[C@H](O)/C=C/c1c(C2CC2)nc2ccccc2c1-c1ccc(F)cc1	inactive	–
c1ccc2c(c1)c1cccc3ccc4cccc2c4c31	–	0.0518 µM (active)
CCCCC(CC)COCCC#N (centres undefined)	inactive	–
O=P(c1ccccc1)(c1ccccc1)c1ccccc1	inactive	–
O=C1OC2(c3cc(Br)c(O)c(Br)c3Oc3c2cc(Br)c(O)c3Br)c2c(Cl)c(Cl)c(Cl)c(Cl)c21	–	0.979 µM (active)
C=C[Si](OCC)(OCC)OCC	inactive	–
O=C1CCCCCCCCCCCCCCO1	–	20 µM (active)
Cc1ccc2n[nH]nc2c1	inactive	–
CC(=O)O[C@]1(C(C)=O)CC[C@H]2[C@@H]3C[C@H](C)C4=CC(=O)CC[C@]4(C)[C@H]3CC[C@@]21C	inactive	–
CCCCC/C=C/C=C/C=O	–	9.27 µM (active)
O=C(O)c1cn(-c2ccc(F)cc2)c2cc(N3CCNCC3)c(F)cc2c1=O	inactive	–
C=C(C)C(=O)O[C@H]1C[C@@H]2CC[C@@]1(C)C2(C)C	inactive	–
N#Cc1ccc(CC(=NNC(=O)Nc2ccc(OC(F)(F)F)cc2)c2cccc(C(F)(F)F)c2)cc1	–	0.463 µM (active)
CCCCCCCCC=O	inactive	–
O=C(O)c1ccc([N+](=O)[O-])cc1	inactive	–
